Source: PubChem
This excerpt belongs to a sample that is enriched for hits.
U2OS ROS induce = inducers of reactive oxygen species in cancer cells; U2OS ROS induction, H2DCF-DA fluorescence; ROS induction (% of piperlongumine), % at 10 µM; actives 2% (n = 46,000); AID 624156; in the data active = ROS induction above about 79%, passing the limit was not always enough
Each line names hits and unclear results; the compound was inactive in the other large screens.

COc1ccc(-c2cc(-c3ccccc3)nc(SCC(=O)N3CCCCC3)c2C#N)cc1	none
CC1CCc2c(sc3ncnc(NCCCOC(C)C)c23)C1 (stereo not given)	none
CN(C)C(=O)[C@]1(Cc2ccccc2)N=C(c2ccc(OCCCO)cc2)O[C@@H]1c1ccccc1	none
Cc1ccc(-c2cc(C(F)F)n3ncc(C(=O)NCCN4CCOCC4)c3n2)cc1	none
C=CCN1C(=O)[C@@]2(O[C@@H](CCO)[C@H]([Si](C)(C)c3ccc(OC)cc3)[C@H]2C)c2cc(I)ccc21	U2OS ROS induce 94
C[C@H](CO)N1C[C@H](C)[C@H](CN(C)Cc2ccc(-c3ccccc3)cc2)Oc2c(NC(=O)C3CC3)cccc2C1=O	none
O=C(NCCc1ccccc1)C1CCCN(c2ncnc3c2sc2cccc(F)c23)C1 (stereo not given)	none
COc1ccccc1COc1ccc2c3c(c(=O)oc2c1C)CCCCC3	none
CC(C)n1c(SCC(N)=O)nc2c(oc3ccccc32)c1=O	none
COc1ccc([Si](C)(C)[C@@H]2[C@@H](CCO)O[C@]3(C(=O)N(Cc4ccccc4)c4ccc(NC(C)=O)cc43)[C@H]2C)cc1	none
O=C1C(=O)N(CCCn2ccnc2)C(c2cccc(Br)c2)C1C(=O)c1ccccc1 (stereo not given)	none
CC(=O)OCC(=O)[C@@]12OC(C)(C)O[C@@H]1CC1C3C[C@H](F)C4=CC(=O)C=C[C@]4(C)[C@@]3(F)[C@@H](O)C[C@@]12C (stereo not given in full)	none
COc1cc(OC)c2c(=O)c(O)c(-c3ccc(OC)c(OC)c3)oc2c1	U2OS ROS induce 83
O=C(C(Sc1ccccc1)c1ccccc1)N1CCCc2ccccc21 (stereo not given)	none
O=C(Cc1cccc2ccccc12)NN1C(=O)C2C3C=CC(C3)C2C1=O (stereo not given)	none
COc1cc(OC)c(NC(=O)CN(C)S(=O)(=O)c2ccc(C)cc2)cc1Cl	none
C=CC[C@@]12N=C(c3ccc(OCCCO)cc3)O[C@@H]1c1ccccc1CN(C(=O)c1ccccc1)C2=O	none
CC(C)(C)C(=O)NCc1cn2ccsc2n1	none
CCN(CC)C(=O)c1nn(C)c(=O)c2ccccc12	none
CC(C)Nc1nc(-c2ccccc2)nc2ccccc12	none
COCCOC(=O)N1C(=O)[C@@]2(c3cc(C#CCC(C(=O)OC)C(=O)OC)ccc31)[C@H](c1ccccc1OCCO)N1[C@H](c3ccccc3)[C@H](c3ccccc3)OC(=O)[C@H]1[C@@H]2C(N)=O	U2OS ROS induce 406.9
C[C@H](CO)N1C[C@H](C)[C@H](CN(C)S(=O)(=O)c2ccc(Cl)cc2)Oc2ccc(NC(=O)c3ccncc3)cc2CC1=O	U2OS ROS induce 102
NC(N)=Nc1nc2ccccc2c(=O)[nH]1	none
Cc1[nH]n(-c2ccccc2)c(=O)c1/C=C1\SC(=S)N(Cc2ccccc2)C1=O	none
CC(C)OC(=O)c1cccc(NC(=O)c2ccc(Br)cc2)c1	none
COc1ccc2[nH]c3c(=O)n(CCC(=O)NC4CCCCCC4)c(=S)[nH]c3c2c1	none
CN(C)C(=O)[C@]1(CCS(=O)(=O)c2ccccc2)N=C(c2ccc(OCCCO)cc2)O[C@@H]1c1ccccc1	U2OS ROS induce 95
COc1cc(OC)c(NC(=O)c2c(C)nn(-c3ccccc3)c2-n2cccc2)cc1Cl	none
C=CC[C@@]12N=C(c3ccc(OCCCO)cc3)O[C@@H]1c1ccccc1CN(CCS(=O)(=O)c1ccccc1)C2=O	none
C[C@@H]1CN([C@H](C)CO)C(=O)c2cc(NC(=O)NC3CCCCC3)ccc2O[C@@H]1CN(C)Cc1ccc(-c2ccccc2)cc1	none
O=C1N(CCS(=O)(=O)c2ccccc2)Cc2ccccc2[C@@H]2OC(c3ccc(OCCCO)cc3)=N[C@]12Cc1ccccc1	U2OS ROS induce 387
CNC(=O)c1ccc(/C=C2/Oc3ccccc3N(Cc3cccc(C)c3)C2=O)cc1	none
COc1ccc(S(=O)(=O)Nc2cccc3c2O[C@@H](CN(C)Cc2ccc(Oc4ccccc4)cc2)[C@H](C)CN([C@H](C)CO)C3=O)cc1	none
Cc1ccc(-c2csc3ncnc(NCCC(=O)O)c23)cc1	none
COC(=O)c1cccc(C(=O)Nc2ccc(F)cc2)n1	none
CN(C)C(=S)Nc1ccccc1	none
Cc1cc(=O)[nH]c(Nc2nc(C)c3cccc(C)c3n2)n1	none
C=CCN1C(=O)[C@]2(O[C@H](CCO)[C@@H]([Si](C)(C)c3ccc(OC)cc3)[C@@H]2C)c2ccccc21	none
CC1=NN(c2ccc(S(N)(=O)=O)cc2)C(=O)/C1=C\C=C/c1ccccc1	none
COc1ccc(S(=O)(=O)Nc2cccc3c2O[C@H](CN(C)Cc2ccc(Oc4ccccc4)cc2)[C@@H](C)CN([C@@H](C)CO)C3=O)cc1	none
COc1ccc2[nH]c3c(=O)n(CCc4ccc(Cl)cc4)cnc3c2c1	none
C[C@H](CO)N1C[C@H](C)[C@H](CN(C)Cc2ccc(Oc3ccccc3)cc2)Oc2ccc(NS(=O)(=O)c3ccc(F)cc3)cc2CC1=O	U2OS ROS induce 113.9
C[C@H](CO)N1C[C@H](C)[C@@H](CN(C)Cc2ccc(C(F)(F)F)cc2)Oc2ccc(NC(=O)Nc3ccc4c(c3)OCO4)cc2C1=O	none
COc1ccc(CN(C)C[C@H]2Oc3c(NC(=O)Nc4ccccc4)cccc3C(=O)N([C@@H](C)CO)C[C@H]2C)cc1	none
C[C@@H]1CN([C@H](C)CO)C(=O)Cc2cc(NS(=O)(=O)c3ccc(F)cc3)ccc2O[C@@H]1CN(C)Cc1ccc(Oc2ccccc2)cc1	none
C/C=C/[C@H](CCn1cc([C@H](O)c2ccccc2)nn1)[Si](C)(C)c1ccc(OC)cc1	U2OS ROS induce 110
C[C@@H]1CN([C@H](C)CO)C(=O)Cc2cc(NS(=O)(=O)c3ccc(Cl)cc3)ccc2O[C@@H]1CN(C)Cc1ccc(Oc2ccccc2)cc1	U2OS ROS induce 86.0
O=C(CSCC(=O)c1ccc(-c2ccccc2)cc1)Nc1ccc2ccccc2c1	none
C[C@@H]1CN([C@H](C)CO)C(=O)c2cc(NC(=O)Nc3ccc4c(c3)OCO4)ccc2O[C@H]1CN(C)Cc1ccc(C(F)(F)F)cc1	U2OS ROS induce 118.7
S=C(Nc1ccccc1)N1CCN(c2ccc3nnc(-c4ccccc4)n3n2)CC1	U2OS ROS induce 240
COCCOC(=O)N1C(=O)[C@@]2(c3cc(C#CCCO)ccc31)[C@H](c1ccc(O)cc1)N1[C@H](c3ccccc3)[C@H](c3ccccc3)OC(=O)[C@H]1[C@@H]2C(N)=O	none
CC1CCN(S(=O)(=O)c2ccc(C(=O)NC34CC5CC(CC(C5)C3)C4)cc2)CC1	none
CCC1Sc2ccccc2NC1=O (stereo not given)	none
COCCOC(=O)N1C(=O)[C@@]2(c3cc(C#CCC(C(=O)OC)C(=O)OC)ccc31)[C@H](c1ccc(O)cc1)N1[C@H](c3ccccc3)[C@H](c3ccccc3)OC(=O)[C@H]1[C@@H]2C(=O)N1CCc2cc(OC)c(OC)cc2C1	none
O=C(CSc1nnc(-c2ccccc2)c(-c2ccccc2)n1)NCCC1=CCCCC1	none
